According to PubChem BioAssay (NCATS):
Results filed as inconclusive are left out. The source made the active and inactive calls. Calls come from the whole dose curve; as a rule, active = well fitted inhibition curve with a large enough effect; inconclusive = small, poorly fitted or top-dose-only effect; inactive = flat fitted curve, though single readings scatter.

What was measured:
Assay in all cases: qHTS profiling for inhibitors of Plasmodium falciparum proliferation (AID 504749); note: nearly all actives have a fitted effect of over 60% in size
Settings in all cases: P. falciparum in erythrocytes, SYBR Green DNA, 72 h; series mostly up to 28.7 µM
[1] = test system: ATS95
Procedure, shortened: (§1)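 SYBR Green fluorescence (ex 485 nm, em 535 nm) reports parasite DNA after 72 h compound exposure of infected red cells at 0.3% parasitemia, 2.5% hematocrit; signal normalized to 0.29 uM artemisinin and vehicle wells.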

[2] = test system: C2A
Procedure, shortened: as §1

[3] = test system: CP185
Procedure, shortened: as §1

[4] = test system: CP191
Procedure, shortened: as §1

[5] = test system: CP192
Procedure, shortened: as §1

[6] = test system: CP194
Procedure, shortened: as §1

[7] = test system: CP201
Procedure, shortened: as §1

[8] = test system: CP203
Procedure, shortened: as §1

[9] = test system: CP211
Procedure, shortened: as §1

[10] = test system: CP215
Procedure, shortened: as §1

Measured: Potency

C=Cc1c(C)c2cc3[nH]c(cc4nc(cc5nc(cc1[nH]2)C(C)=C5CCC(=O)O)C(CCC(=O)O)=C4C)c(C)c3C=C
inactive: [1] | [2] | [3] | [4] | [5] | [6] | [7] | [8] | [9] | [10]

COc1ccc2c(c1)C(=O)N(CCc1ccc(S(=O)(=O)NC(=O)NC3CCCCC3)cc1)C(=O)C2(C)C
inactive: [1] | [2] | [3] | [4] | [5] | [6] | [7] | [8] | [9] | [10]

COc1ccc(S(=O)(=O)Nc2nnc(CC(C)C)s2)cc1
inactive: [1] | [2] | [3] | [4] | [5] | [6] | [7] | [8] | [9] | [10]

NCCNCCNCCNCCN
inactive: [1] | [2] | [3] | [4] | [5] | [6] | [7] | [8] | [9] | [10]

Cc1cccc(C)c1NC(=O)CN(CC(=O)O)CC(=O)O
inactive: [1] | [2] | [3] | [4] | [5] | [6] | [7] | [8] | [9] | [10]

O=c1cc[nH]c(=S)[nH]1
inactive: [1] | [2] | [3] | [4] | [5] | [6] | [7] | [8] | [9]

O=C(O)CN1C(=O)c2cccc3cccc(c23)C1=O
inactive: [1] | [2] | [3] | [4] | [5] | [6] | [7] | [8] | [9] | [10]

O=C(O)CC(O)C(=O)O (stereo unspecified)
inactive: [1] | [2] | [3] | [4] | [5] | [6] | [7] | [8] | [9] | [10]

O=C(Oc1ccccc1C(=O)O)c1ccccc1O
inactive: [1] | [2] | [3] | [4] | [5] | [6] | [7] | [8] | [9] | [10]

NCC(=O)CCC(=O)O
inactive: [1] | [2] | [3] | [4] | [5] | [6] | [7] | [8] | [9] | [10]

O=S(=O)(O)c1cc(I)c(O)c2ncccc12
inactive: [1] | [2] | [3] | [4] | [5] | [6] | [7] | [8] | [9] | [10]

CC(=O)Nc1ccc(/C=N/NC(N)=S)cc1
inactive: [1] | [2] | [3] | [4] | [5] | [6] | [7] | [8] | [9] | [10]

CC1=C(/C=C/C(C)=C/C=C/C(C)=C/C(=O)O)C(C)(C)CCC1
inactive: [1] | [2] | [3] | [4] | [5] | [6] | [7] | [8] | [9] | [10]

CC(=O)Oc1ccc(C2(c3ccc(OC(C)=O)cc3)C(=O)Nc3ccccc32)cc1
inactive: [1] | [2] | [3] | [4] | [5] | [6] | [7] | [8] | [9] | [10]

CCC(=O)c1ccc(O)cc1
inactive: [1] | [2] | [3] | [4] | [5] | [6] | [7] | [8] | [9] | [10]

O=C(O)c1ccccn1
inactive: [1] | [2] | [3] | [4] | [5] | [6] | [7] | [8] | [9]

Nc1nc2c(ncn2CCC(CO)CO)c(=O)[nH]1
inactive: [1] | [2] | [3] | [4] | [5] | [6] | [7] | [8] | [9] | [10]

Cc1cc(CC(=O)O)n(C)c1C(=O)c1ccc(Cl)cc1
inactive: [1] | [2] | [3] | [4] | [5] | [6] | [7] | [8] | [9] | [10]

CC(O)COc1ccccc1 (stereo unspecified)
inactive: [1] | [2] | [3] | [4] | [5] | [6] | [7] | [8] | [9] | [10]

C[C@H]1O[C@@H](n2cc(F)c(=O)[nH]c2=O)[C@H](O)[C@@H]1O
inactive: [1] | [2] | [3] | [4] | [5] | [6] | [7] | [8] | [9] | [10]

CC(O)CN(CCN(CC(C)O)CC(C)O)CC(C)O (stereo unspecified)
inactive: [1] | [2] | [3] | [4] | [5] | [6] | [7] | [8] | [9] | [10]

C[C@@H]1CN(c2c(F)c(F)c3c(=O)c(C(=O)O)cn(C4CC4)c3c2F)C[C@H](C)N1
inactive: [1] | [2] | [3] | [4] | [5] | [6] | [7] | [8] | [9] | [10]

O=Cc1ccccc1C=O
inactive: [1] | [2] | [3] | [4] | [5] | [6] | [7] | [8] | [9]

CC(C)(C)NCC(O)COc1ccc(NC(=O)NC2CCCCC2)cc1 (stereo unspecified)
inactive: [1] | [2] | [3] | [4] | [5] | [6] | [7] | [8] | [9] | [10]

Oc1cccc(O)c1
inactive: [1] | [2] | [3] | [4] | [5] | [6] | [7] | [8] | [9] | [10]

CCCCC(CC)COC(=O)c1ccccc1O (stereo unspecified)
inactive: [1] | [2] | [3] | [4] | [5] | [6] | [7] | [8] | [9] | [10]

Cc1cc(O)cc2c1O[C@](C)(CCC[C@H](C)CCC[C@H](C)CCCC(C)C)CC2
inactive: [1] | [2] | [3] | [4] | [5] | [6] | [7] | [8] | [9]

O=C(O)c1ccccc1-c1ccc(C(F)(F)F)cc1
inactive: [1] | [2] | [3] | [4] | [5] | [6] | [7] | [8] | [9] | [10]

CC(=O)NC(Cc1ccccc1)C(=O)O (stereo unspecified)
inactive: [1] | [2] | [3] | [4] | [5] | [6] | [7] | [8] | [9] | [10]

CC1(C)OC(=O)NC1=O
inactive: [1] | [2] | [3] | [4] | [5] | [6] | [7] | [8] | [9]

O=C(O)c1ccccc1O
inactive: [1] | [2] | [3] | [4] | [5] | [6] | [7] | [8] | [9] | [10]

OCC(O)CN1CCN(c2ccccc2)CC1 (stereo unspecified)
inactive: [1] | [2] | [3] | [4] | [5] | [6] | [7] | [8] | [9] | [10]

O=C1O[C@H]([C@@H](O)CO)C(O)=C1O
inactive: [1] | [2] | [3] | [4] | [5] | [6] | [7] | [8] | [9] | [10]

CCCCc1ncc(/C=C(\Cc2cccs2)C(=O)O)n1Cc1ccc(C(=O)O)cc1
inactive: [1] | [2] | [3] | [4] | [5] | [6] | [7] | [8] | [9] | [10]

N[C@@H](CSCCCO)C(=O)O
inactive: [1] | [2] | [3] | [4] | [5] | [6] | [7] | [8] | [9] | [10]

Cc1ccc(C(C)C)cc2c(C)ccc1-2
inactive: [1] | [2] | [3] | [4] | [5] | [6] | [7] | [9]

CC1(C)[C@@H]2CC[C@@]1(C)C(=O)C2
inactive: [1] | [2] | [3] | [4] | [5] | [6] | [7] | [8] | [9] | [10]

NC(CSCC(=O)O)C(=O)O (stereo unspecified)
inactive: [1] | [2] | [3] | [4] | [5] | [6] | [7] | [9]

CCCCN(CCCC)CCCOC(=O)c1ccc(N)cc1
inactive: [1] | [2] | [3] | [4] | [5] | [6] | [7] | [8] | [9] | [10]

Cn1c(=O)c2c(ncn2CC2OCCO2)n(C)c1=O
inactive: [1] | [2] | [3] | [4] | [5] | [6] | [7] | [8] | [9] | [10]

NS(=O)(=O)c1cc2c(cc1Cl)NC(CSCc1ccccc1)=NS2(=O)=O
inactive: [1] | [2] | [3] | [4] | [5] | [6] | [7] | [9] | [10]

CCN(CC)CCSC(=O)C(c1ccccc1)c1ccccc1
inactive: [1] | [2] | [3] | [4] | [5] | [6] | [7] | [9] | [10]

Nc1ncnc2c1ncn2[C@@H]1O[C@H](CO)[C@@H](O)[C@H]1O
inactive: [1] | [2] | [3] | [4] | [5] | [6] | [7] | [9] | [10]

CC1(C)CO[C@@H](CC(=O)O)CN1
inactive: [1] | [2] | [3] | [4] | [5] | [6] | [7] | [8] | [9] | [10]

O=C1c2c(O)cccc2Cc2cccc(O)c21
inactive: [1] | [2] | [3] | [4] | [5] | [6] | [7] | [8] | [9] | [10]

C#CCN(C)Cc1ccccc1
inactive: [1] | [2] | [3] | [4] | [5] | [6] | [7] | [9]

Cc1cc(C(C#N)c2ccc(Cl)cc2)c(Cl)cc1NC(=O)c1cc(I)cc(I)c1O (stereo unspecified)
inactive: [1] | [2] | [3] | [4] | [5] | [6] | [7] | [8] | [9] | [10]

COc1ccccc1O
inactive: [1] | [2] | [3] | [4] | [5] | [6] | [7] | [8] | [9] | [10]

COC(=O)C1=C(C)NC(C)=C(C(=O)OC)C1c1ccccc1[N+](=O)[O-]
inactive: [1] | [2] | [3] | [4] | [5] | [6] | [7] | [8] | [9] | [10]
